Measurements from the antibiotic and cytotoxicity screens of Wong et al. (2023).
About 500 (1.3%) of roughly 39,000 compounds were called active. Many of the other results were omitted from the sample, so actives are more common in it than they were.

System: S. aureus RN4220
Assay: growth inhibition call (relative growth <= 0.2)
Conditions: 50 µM

| SMILES | growth inhibition call |
| --- | --- |
| Oc1c(Cl)cc(Cl)cc1Sc1cc(Cl)cc(Cl)c1O | inactive |
| C[C@H](CO)N1C[C@H](C)[C@H](CN(C)C(=O)Nc2ccc(C(F)(F)F)cc2)Oc2c(NS(C)(=O)=O)cccc2C1=O | inactive |
| Cc1noc(C)c1S(=O)(=O)N(C)C[C@@H]1Oc2ccc(NS(C)(=O)=O)cc2CC(=O)N([C@H](C)CO)C[C@H]1C | inactive |
| C[C@@H]1CN([C@@H](C)CO)C(=O)c2cc(NC(=O)NC3CCCCC3)ccc2O[C@@H](C)CCCCO[C@H]1CN(C)S(=O)(=O)c1ccccc1 | inactive |
| O=C(C[C@H]1CC[C@H]2[C@@H](COC[C@H](O)CN2C(=O)Nc2ccc(Cl)cc2)O1)NC1Cc2ccccc2C1 | active |
| CNC(=O)Cn1c(=O)c2c(OC)c(C)cnc2n(C)c1=O | inactive |
| CO[C@@H]1CN(C)C(=O)c2ccc(NC(=O)CN(C)C)cc2OC[C@@H](C)N(C(=O)C2CCOCC2)C[C@H]1C | inactive |
| O=C(NOC[C@H](O)CO)c1cc(Br)c(F)c(F)c1Nc1ccc(I)cc1F | inactive |
| CC1OC(OC2C(Oc3cc(O)c4c(c3)OC(c3ccc(O)cc3)CC4=O)OC(CO)C(O)C2O)C(O)C(O)C1O (centres undefined) | inactive |
| O=C(C[C@@H]1CC[C@H]2[C@@H](COC[C@@H](O)CN2C(=O)Nc2ccc(Cl)cc2)O1)NC1Cc2ccccc2C1 | inactive |
| COc1ccc(S(=O)(=O)Nc2ccc3c(c2)CC(=O)N([C@@H](C)CO)C[C@@H](C)[C@@H](CN(C)C(=O)NC(C)C)O3)cc1 | inactive |
| COc1ccc(C[C@H](N)C(=O)N[C@H]2[C@@H](O)[C@@H](n3cnc4c(N(C)C)ncnc43)O[C@@H]2CO)cc1 | active |
| COc1ccc(CN(C)C[C@@H]2OCCCC[C@H](C)Oc3ccc(NS(=O)(=O)c4cccs4)cc3C(=O)N([C@@H](C)CO)C[C@H]2C)cc1 | inactive |
| COC(=O)c1c(OC)cc2c(c1C)Oc1c(Cl)c(O)c(Cl)c(C)c1C(=O)O2 | inactive |
| Cc1noc(C)c1NC(=O)Nc1ccc2c(c1)C(=O)N([C@@H](C)CO)C[C@@H](C)[C@H](CN(C)Cc1ccc(C(F)(F)F)cc1)OCCCC[C@H](C)O2 | inactive |
| COc1ccc(NC(=O)N(C)C[C@H]2Oc3c(NC(=O)Nc4cccc5ccccc45)cccc3C(=O)N([C@@H](C)CO)C[C@@H]2C)cc1 | inactive |
| COCC1=C(C(=O)OC(C)OC(=O)OC(C)C)N2C(=O)C(NC(=O)C(=NOC)c3csc(N)n3)C2SC1 (centres undefined) | inactive |
| CC(C)NC(=O)N(C)C[C@@H]1Oc2ccc(NC(=O)Cc3ccccc3)cc2CC(=O)N([C@@H](C)CO)C[C@H]1C | inactive |
